# From PubChem BioAssay
# Where “and” joins values, the source holds several entries; their conditions need not be identical. Identical values can stand only once. Calls of active or inactive are those of the source.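 The calls were made as follows, unless noted: active = thallium flux through the channel raised or lowered by more than 3 SD from vehicle-only wells, actives on both sides; inactive = the rest.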
# What was measured:
# [1] = P. berghei load reduction in hepatocytes – cell-based, HepG2, luciferase luminescence, HepG2 viability, primary screen (AID 624349; in the data active = parasite load remaining mostly below about 12%, no sharp cut-off; inactive = mostly above about 10%;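 also: 100% = mean of DMSO negative control wells on the same plate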); conditions: P. berghei liver stage in HepG2, luciferase luminescence, concentration not given here; parasite load remaining: stronger effect = lower value; viability: measured here: HepG2 viability without parasites
# [2] = signal quenchers or enhancers, Cy5 substrate/SSB – biochemical, NIH Clinical Collection, E. coli SSB, artefact control for HCV NS3 helicase inhibitor project (AID 743268; call rule not given here); conditions: Cy5-oligo bound E. coli SSB, fluorescence interference
# [3] = tested on: Hepatitis C virus NS3 helicase; test: blockers of NS3h binding to DNA – biochemical, fluorescence polarization, NIH Clinical Collection, primary screen (AID 743270; call rule not given here); conditions: NS3 helicase binding to Cy5-dT15 DNA, stronger effect = higher value, concentration not given here
# [4] = target: Single-stranded DNA-binding protein (Escherichia coli (strain K12)) (UniProt P0AGE0); test: SSB-ssDNA binding inhibitors – biochemical, fluorescence polarization, NIH Clinical Collection, counter-screen for HCV NS3 helicase inhibitor project (AID 743271; in the data active = inhibition above about 28%); conditions: E. coli SSB-DNA binding, stronger effect = higher value, concentration not given here
# [5] = compounds distorting NS3 helicase fluorescence signal – biochemical, NIH Clinical Collection, artefact control for HCV NS3 helicase inhibitor project (AID 743272; call rule not given here;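 also: HCV NS3 helicase with a Cy5 labelled single stranded DNA probe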); conditions: fluorescence interference counterscreen, HCV NS3 helicase assay; stronger effect = lower value
# [6] = modulation of C. elegans fzo-1 (AID 1259413; call rule not given here;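 also: fzo-1 mutant C. elegans worms in liquid wells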); conditions: C. elegans fzo-1 modulator screen, mean read-out; stronger effect = higher value
# [7] = viability loss with induced miR-34 in A549 – imaging, A549 dox-inducible miR-34, nuclei and caspase counts, primary screen (AID 1347080;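 active = compounds whose cell count with miR-34 switched on is under 0.7 times the count with it off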); conditions: A549 miR-34 inducible, Hoechst nuclei count, 48 h
# [8] = MELAS cybrid and Rieske KO viability enhancers – cell-based, MELAS cybrids, Rieske KO mouse fibroblasts, CellTiter-Glo, primary screen (AID 1508586;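 active = mean z-score across replicates of 1.96 or higher in either the MELAS or the Rieske mutant cell line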;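 also: z relative to plate mean and SD of compound and empty wells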); conditions: low glucose
# F380Y = test: BK channel mutant inhibitors and activators – cell-based, U2OS BacMam, thallium flux, beta subunits, selectivity assay, profiling panel (AID 1259406); conditions: U2OS BacMam BK variants, at 30 µM;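 also: initial slope of Thallos dye fluorescence rise after thallium is added; log ratio against the mean of 0.3% DMSO vehicle wells on the same plate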
# F380Y/beta1 = test: as above; conditions: U2OS BacMam BK variants, at 30 µM
# F380Y/beta2Delta = test: as above; conditions: U2OS BacMam BK variants, at 30 µM
# F380Y/beta4 = test: as above; conditions: U2OS BacMam BK variants, at 30 µM
# [9] = target: Calcium-activated potassium channel subunit alpha-1 (Homo sapiens) + Leucine-rich repeat-containing protein 26 (Homo sapiens) (UniProt Q12791+Q2I0M4); test: as above; conditions: U2OS BacMam BK variants, F380Y/Slo1WT/gamma1, at 30 µM
# R275C = test: as above; conditions: U2OS BacMam BK variants, at 30 µM
# R275C/beta1 = test: as above; conditions: U2OS BacMam BK variants, at 30 µM
# R275C/beta2Delta = test: as above; conditions: U2OS BacMam BK variants, at 30 µM
# R275C/beta4 = test: as above; conditions: U2OS BacMam BK variants, at 30 µM
# R275C/Slo1WT/beta2 = test: as above; conditions: U2OS BacMam BK variants, at 30 µM
# [10] = stronger effect = lower value, cell number ratio, induced over uninduced
# [11] = measured here: relative caspase fold change +Dox/-Dox
# [12] = measured here: total cells with miR-34 induction, stronger effect = lower value
# [13] = measured here: total cells without miR-34 induction
# [14] = MELAS cybrid survival, CellTiter-Glo 48 h, stronger effect = higher value
# [15] = Rieske KO mouse fibroblast survival, CellTiter-Glo 72 h
# Chain of Calcium-activated potassium channel subunit alpha-1 (Homo sapiens) + Leucine-rich repeat-containing protein 26 (Homo sapiens) (Q2I0M4 whole entry, looked up, one chain of several): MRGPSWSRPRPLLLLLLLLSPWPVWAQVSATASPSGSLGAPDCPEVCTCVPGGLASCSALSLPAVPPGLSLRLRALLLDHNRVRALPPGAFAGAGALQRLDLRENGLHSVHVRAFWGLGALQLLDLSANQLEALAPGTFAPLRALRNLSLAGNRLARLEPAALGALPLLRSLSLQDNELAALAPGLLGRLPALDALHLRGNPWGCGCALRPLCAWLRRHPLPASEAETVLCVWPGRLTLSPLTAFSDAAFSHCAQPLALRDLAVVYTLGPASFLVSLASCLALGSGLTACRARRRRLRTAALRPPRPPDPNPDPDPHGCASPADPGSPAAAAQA
smiles,measurement,setting,value
NC(=O)c1ncn(C2OC(CO)C(O)C2O)n1 (centres undefined),parasite load remaining,[1],36.7% (inactive)
same,viability,[1],151%
same,fluorescence ratio,[2],1.01 (inactive)
same,inhibition,[3],1.36% (inactive)
same,inhibition,[4],5.62% (inactive)
same,fluorescence ratio,[5],1.05 (inactive)
same,mean signal,[6],278 (inactive)
same,fold change,[7]; [10],0.987 (inactive) and 0.921 (inactive)
same,fold change,[7]; [11],1.64 and 0.871
same,cell count,[7]; [12],9950 and 8880
same,cell count,[7]; [13],10100 and 9640
same,z-score,[8]; [14],-0.322 (inactive)
same,z-score,[8]; [15],0.486
same,log fold change Tl+ flux,F380Y,-0.0109 (inactive)
same,log fold change Tl+ flux,F380Y/beta1,-0.00666 (inactive)
same,log fold change Tl+ flux,F380Y/beta2Delta,-0.00987 (inactive)
same,log fold change Tl+ flux,F380Y/beta4,0.00318 (inactive)
same,log fold change Tl+ flux,[9],-0.0406 (inactive)
same,log fold change Tl+ flux,R275C,0.0183 (inactive)
same,log fold change Tl+ flux,R275C/beta1,-0.000638 (inactive)
same,log fold change Tl+ flux,R275C/beta2Delta,-0.0258 (inactive)
same,log fold change Tl+ flux,R275C/beta4,-0.0315 (inactive)
same,log fold change Tl+ flux,R275C/Slo1WT/beta2,0.0198 (inactive)
NC(Cc1cc(I)c(Oc2ccc(O)c(I)c2)c(I)c1)C(=O)O (centres undefined),parasite load remaining,[1],39.9% (inactive)
same,viability,[1],106%
same,fluorescence ratio,[2],0.99 (inactive)
same,inhibition,[3],-1.36% (inactive)
same,inhibition,[4],1.81% (inactive)
same,fluorescence ratio,[5],0.92 (inactive)
same,mean signal,[6],230 (inactive)
same,fold change,[7]; [10],0.986 (inactive) and 0.874 (inactive)
same,fold change,[7]; [11],1.58 and 0.636
same,cell count,[7]; [12],9780 and 7770
same,cell count,[7]; [13],9910 and 8890
same,z-score,[8]; [14],-0.101 (inactive)
same,z-score,[8]; [15],0.0136
same,log fold change Tl+ flux,F380Y,0.0253 (inactive)
same,log fold change Tl+ flux,F380Y/beta1,0.112 (inactive)
same,log fold change Tl+ flux,F380Y/beta2Delta,0.058 (inactive)
same,log fold change Tl+ flux,F380Y/beta4,0.107 (active)
same,log fold change Tl+ flux,[9],0.0742 (inactive)
same,log fold change Tl+ flux,R275C,0.047 (inactive)
same,log fold change Tl+ flux,R275C/beta1,0.0451 (inactive)
same,log fold change Tl+ flux,R275C/beta2Delta,0.136 (active)
same,log fold change Tl+ flux,R275C/beta4,0.254 (active)
same,log fold change Tl+ flux,R275C/Slo1WT/beta2,-0.125 (active)
C[C@H]1[C@@H](OC(=O)CCC(=O)O)O[C@@H]2OC3(C)CC[C@H]4[C@H](C)CC[C@@H]1[C@@]24OO3,parasite load remaining,[1],54.9% (inactive) and 19.6% (inactive)
same,viability,[1],74.2% and 68%
same,fluorescence ratio,[2],1.05 (inactive)
same,inhibition,[3],4.36% (inactive)
same,inhibition,[4],-3.18% (inactive)
same,fluorescence ratio,[5],0.99 (inactive)
same,mean signal,[6],258 (inactive)
same,fold change,[7]; [10],1.04 (inactive)
same,fold change,[7]; [11],0.836
same,cell count,[7]; [12],6160
same,cell count,[7]; [13],5910
same,z-score,[8]; [14],-1.42 (inactive)
same,z-score,[8]; [15],0.615
same,log fold change Tl+ flux,F380Y,0.0198 (inactive)
same,log fold change Tl+ flux,F380Y/beta1,0.0472 (inactive)
same,log fold change Tl+ flux,F380Y/beta2Delta,0.00204 (inactive)
same,log fold change Tl+ flux,F380Y/beta4,0.00589 (inactive)
same,log fold change Tl+ flux,[9],-0.0126 (inactive)
same,log fold change Tl+ flux,R275C,0.0183 (inactive)
same,log fold change Tl+ flux,R275C/beta1,0.0209 (inactive)
same,log fold change Tl+ flux,R275C/beta2Delta,0.00454 (inactive)
same,log fold change Tl+ flux,R275C/beta4,-0.0146 (inactive)
same,log fold change Tl+ flux,R275C/Slo1WT/beta2,0.000694 (inactive)
